# Laboratory results taken from PubChem BioAssay (Tox21).
# A number with no mark means an inactive call. Records with an inconclusive call do not appear. Where a call stands in place of a potency, no number is given. Active and inactive are the calls of the source. Unless noted, calls come from the whole dose curve; as a rule, active = well fitted curve in the direction sought with a large enough effect in the repeat runs; inconclusive = weak or mixed curves; inactive = no such curve, though single readings can be large; an effect the other way counts as inactive or inconclusive.
# Legend:
# [1] = qHTS assay to identify small molecule agonists of the sonic hedgehog signaling (Shh) pathway - cell viability counter screen (AID 1259366); note: nearly all actives have a fitted effect of over 50% in size
# In short: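 Compounds in DMSO were pin-transferred onto 3T3 Gli1-Luc cells that had settled 4hr; plates then stood 24hr at 37C and 5% CO2. One hour before the end, CellTiter-Fluor was added and fluorescence recorded.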
# [2] = qHTS assay to identify small molecule agonists of the sonic hedgehog signaling (Shh) pathway (AID 1259368; calls by dose curve; note: series mostly up to about 92 µM; nearly all actives have a fitted effect of over 15% in size)
# In short: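 NIH/3T3-derived 3T3Gli1-Luc cells carrying a stably integrated Gli1 response element–firefly luciferase reporter were plated, left 4 hr at 37 C, then given compounds in DMSO for 24 hr. Luminescence was read 30 min after adding luciferase reagent.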
# [3] = qHTS assay to identify small molecule antagonists of the sonic hedgehog signaling (Shh) pathway (AID 1259369; calls by dose curve; note: nearly all actives have a fitted effect of over 45% in size)
# In short: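 NIH/3T3-derived 3T3Gli1-Luc cells with stably integrated Gli1-Luc reporter were preincubated 4hr at 37 C, then given compounds in DMSO plus Shh conditioned medium and incubated 24hr. Firefly luciferase luminescence read after 30min reagent at room temperature.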
# [4] = target: Estrogen receptor beta (Homo sapiens) (UniProt Q92731); assay: qHTS assay to identify small molecule agonists of the estrogen receptor beta (ER-beta) signaling pathway (AID 1259377; active = well fitted activation curve with a large enough effect in the signal ratio in the repeat runs, not every such curve was filed as active; the % refers to the signal ratio; note: potency is the fitted concentration of half-maximal effect)
# In short: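 qHTS in ER-beta-UAS-bla HEK293T cells: 6 hr settling, then 16 hr compound at 37C, then LiveBLAzer substrate 2 h at RT before fluorescence reading.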
# [5] = qHTS assay to identify small molecule agonists of the androgen receptor (AR) signaling pathway in the presence of an antagonist - cell viability counter screen (AID 1259379); note: series mostly up to about 92 µM; nearly all actives have a fitted effect of over 25% in size
# In short: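 MDA-kb2 human breast carcinoma cells (stable MMTV-luciferase, AR/GR responsive) were seeded 3,000 cells/well, pre-incubated 5 hr at 37C without CO2, then given 3.0uM nilutamide and compounds at 15 concentrations for 16 hr. Viability was read by CellTiter-Fluor fluorescence.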
# [6] = qHTS assay to identify small molecule agonists of the estrogen receptor beta (ER-beta) signaling pathway - cell viability counter screen (AID 1259380); note: nearly all actives have a fitted effect of over 30% in size
# In short: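 ER-beta-UAS-bla HEK293T cells in medium with 2% charcoal-stripped FBS were preincubated 6 hr at 37C, dosed with compound in DMSO for 16 hr, then after the bla read, CellTiter-Glo was added for 30 min at room temperature; luminescence recorded.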
# [7] = target: Androgen receptor (Homo sapiens) (UniProt P10275); assay: qHTS assay to identify small molecule agonists of the androgen receptor (AR) signaling pathway in the presence of an antagonist (AID 1259381; calls by dose curve; note: nearly all actives have a fitted effect of over 15% in size)
# In short: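 MDA-kb2 human breast carcinoma cells carrying an MMTV-luciferase reporter (AR- and GR-responsive) were treated with compounds at 15 concentrations plus 3.0uM final nilutamide for 16hr at 37C without CO2; luminescence was read after ONE-Glo addition.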
# [8] = qHTS assay to identify small molecule antagonists of the estrogen receptor beta (ER-beta) signaling pathway - cell viability counter screen (AID 1259382);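 note: HEK293T cells carrying ER-beta-UAS-bla reporter stimulated with estradiol; series mostly up to about 92 µM; nearly all actives have a fitted effect of over 55% in size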
# In short: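 ER-beta-UAS-bla HEK293T cells (2,000/well, 2% charcoal-stripped FBS) were pre-incubated 6 hr at 37C, then given compound plus 1nM final 17-beta-estradiol for 16 hr. Viability was read in the same wells by CellTiter-Glo luminescence after 30 min at room temperature.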
# [9] = target: Estrogen receptor beta (Homo sapiens) (UniProt Q92731); assay: qHTS assay to identify small molecule antagonists of the estrogen receptor beta (ER-beta) signaling pathway (AID 1259378; active = well fitted inhibition curve with a large enough effect in the signal ratio in the repeat runs, not every such curve was filed as active; the % refers to the signal ratio)
# In short: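 Antagonist mode: compounds added to beta-lactamase reporter HEK293T ER-beta-UAS cells stimulated with E2 (1nM final), 16 hr at 37C. LiveBLAzer B/G FRET substrate, 2 hours room temperature, fluorescence read-out.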
# [10] = qHTS assay to identify small molecule antagonists of the sonic hedgehog signaling (Shh) pathway - cell viability counter screen (AID 1259367); note: nearly all actives have a fitted effect of over 55% in size
# In short: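 Using CellTiter-Fluor, viability of Gli1-Luc reporter 3T3 cells is read by fluorescence in the wells used for the Shh luciferase assay. Treatment lasts 23 hr with conditioned medium, then reagent 1 hr at 37C.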
# Estrogen receptor beta (Homo sapiens), sequence (Q92731 whole entry, looked up): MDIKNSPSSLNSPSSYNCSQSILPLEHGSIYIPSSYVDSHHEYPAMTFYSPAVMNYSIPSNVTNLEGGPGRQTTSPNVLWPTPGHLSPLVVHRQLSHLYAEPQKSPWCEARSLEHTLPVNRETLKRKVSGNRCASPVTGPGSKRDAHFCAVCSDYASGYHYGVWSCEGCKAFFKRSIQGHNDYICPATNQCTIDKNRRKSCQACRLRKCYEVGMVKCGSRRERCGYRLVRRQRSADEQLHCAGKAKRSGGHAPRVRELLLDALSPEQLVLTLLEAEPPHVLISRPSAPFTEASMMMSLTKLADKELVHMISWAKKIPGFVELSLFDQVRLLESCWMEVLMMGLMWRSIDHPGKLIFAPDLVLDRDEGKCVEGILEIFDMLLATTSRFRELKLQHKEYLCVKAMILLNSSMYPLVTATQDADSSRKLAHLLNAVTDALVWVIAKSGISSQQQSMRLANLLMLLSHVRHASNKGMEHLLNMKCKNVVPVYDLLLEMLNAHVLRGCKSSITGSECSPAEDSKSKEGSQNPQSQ
# Androgen receptor (Homo sapiens), sequence (P10275 whole entry, looked up): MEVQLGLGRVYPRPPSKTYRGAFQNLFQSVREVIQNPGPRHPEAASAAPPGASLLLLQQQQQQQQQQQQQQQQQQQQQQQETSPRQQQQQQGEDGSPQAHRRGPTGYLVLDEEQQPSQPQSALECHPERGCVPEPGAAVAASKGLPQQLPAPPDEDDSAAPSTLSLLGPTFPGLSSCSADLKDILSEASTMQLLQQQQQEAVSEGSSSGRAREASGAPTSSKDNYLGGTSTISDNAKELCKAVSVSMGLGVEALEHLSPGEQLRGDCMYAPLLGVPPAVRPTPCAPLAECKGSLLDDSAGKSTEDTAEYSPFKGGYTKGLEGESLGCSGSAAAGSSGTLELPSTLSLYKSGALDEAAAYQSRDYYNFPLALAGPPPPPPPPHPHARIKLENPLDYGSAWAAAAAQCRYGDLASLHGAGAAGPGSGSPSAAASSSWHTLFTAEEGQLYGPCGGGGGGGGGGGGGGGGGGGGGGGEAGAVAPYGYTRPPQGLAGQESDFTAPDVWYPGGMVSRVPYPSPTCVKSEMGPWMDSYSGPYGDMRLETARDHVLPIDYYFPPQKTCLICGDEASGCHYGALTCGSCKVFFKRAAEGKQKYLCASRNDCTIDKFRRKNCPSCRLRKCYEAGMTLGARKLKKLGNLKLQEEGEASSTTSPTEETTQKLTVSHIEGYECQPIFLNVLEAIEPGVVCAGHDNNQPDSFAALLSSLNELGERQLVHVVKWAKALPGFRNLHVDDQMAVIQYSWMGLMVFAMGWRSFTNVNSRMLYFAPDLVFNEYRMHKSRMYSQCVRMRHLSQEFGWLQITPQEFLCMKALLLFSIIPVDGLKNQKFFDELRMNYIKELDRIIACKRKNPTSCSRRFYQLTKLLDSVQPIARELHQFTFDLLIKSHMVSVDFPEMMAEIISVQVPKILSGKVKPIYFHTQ
smiles,measurement,setting,value
C/C(Cl)=C/CCl,outcome,[1],inactive
same,outcome,[2],inactive
same,Potency,[3],inactive
same,Potency,[4],inactive
same,outcome,[5],inactive
same,Potency,[6],inactive
same,outcome,[7],inactive
same,outcome,[8],inactive
CCCCCCCC(=O)N(C)C,outcome,[1],inactive
same,outcome,[2],inactive
same,Potency,[4],inactive
same,outcome,[9],inactive
same,outcome,[5],inactive
same,Potency,[6],inactive
same,outcome,[8],inactive
CC(=O)OC1CCC(C(C)(C)C)CC1 (stereo not drawn),outcome,[1],inactive
same,outcome,[2],inactive
same,Potency,[3],inactive
same,outcome,[5],inactive
same,Potency,[6],inactive
same,outcome,[7],inactive
C=CCN1CCc2nc(N)sc2CC1,outcome,[1],inactive
same,outcome,[2],inactive
same,Potency,[3],inactive
same,outcome,[5],inactive
same,Potency,[6],inactive
same,outcome,[7],inactive
same,outcome,[8],inactive
C=COCCCCO,outcome,[1],inactive
same,outcome,[2],inactive
same,Potency,[3],inactive
same,Potency,[4],inactive
same,outcome,[9],inactive
same,outcome,[5],inactive
same,outcome,[8],inactive
O=C(O)CCC(=O)Nc1ccc(S(=O)(=O)Nc2nccs2)cc1,outcome,[1],inactive
same,outcome,[2],inactive
same,Potency,[3],inactive
same,Potency,[4],inactive
same,outcome,[5],inactive
same,outcome,[8],inactive
CCCCCCCCCCCCCCCCN(C)C,"viability change, negative = cytotoxic",[1],4.7% [at 8.39 µM]
same,activity change,[2],-0.702% [at 8.39 µM]
same,"activity change, negative = inhibition",[3],-28.7% [at 8.39 µM]
same,activation,[4],-2.39% [at 8.39 µM]
same,"activity, negative = inhibition",[9],3.25% [at 8.39 µM]
same,"activity change, negative = cytotoxicity",[5],0.395% [at 8.39 µM]
same,"activity change, negative = cytotoxicity",[6],3.62% [at 8.39 µM]
same,activation,[7],-0.033% [at 8.39 µM]
same,"activity change, negative = cytotoxicity",[8],6.11% [at 8.39 µM]
CCN(CC)CC,outcome,[1],inactive
same,outcome,[2],inactive
same,Potency,[3],inactive
same,outcome,[5],inactive
NNC(=O)OCc1ccccc1,outcome,[1],inactive
same,outcome,[2],inactive
same,Potency,[3],inactive
same,Potency,[4],inactive
same,outcome,[9],inactive
same,outcome,[5],inactive
same,Potency,[6],inactive
same,outcome,[7],inactive
same,outcome,[8],inactive
CCCCCCCOC(C)=O,outcome,[1],inactive
same,outcome,[2],inactive
same,Potency,[3],inactive
same,outcome,[5],inactive
same,Potency,[6],inactive
same,outcome,[8],inactive
CCCCN1C(=O)c2ccccc2C1=O,outcome,[10],inactive
same,outcome,[2],inactive
same,Potency,[3],inactive
same,Potency,[4],inactive
same,outcome,[9],inactive
same,outcome,[5],inactive
same,Potency,[6],inactive
COc1ccc2cc(CCC(C)=O)ccc2c1,outcome,[1],inactive
same,outcome,[2],inactive
same,Potency,[3],inactive
same,Potency,[4],inactive
same,outcome,[9],inactive
same,outcome,[5],inactive
same,Potency,[6],inactive
same,outcome,[8],inactive
CCCc1ncc(C(=O)O)s1,outcome,[1],inactive
same,outcome,[2],inactive
same,Potency,[3],inactive
same,Potency,[4],inactive
same,outcome,[9],inactive
same,outcome,[5],inactive
same,Potency,[6],inactive
same,outcome,[7],inactive
same,outcome,[8],inactive
COC(=O)c1ccc(NC(C)=O)cc1OC,outcome,[1],inactive
same,outcome,[2],inactive
same,Potency,[3],inactive
same,outcome,[5],inactive
same,Potency,[6],inactive
same,outcome,[7],inactive
same,outcome,[8],inactive
COCCCOc1cc(C[C@@H](C[C@H](N)[C@@H](O)C[C@H](C(=O)NCC(C)(C)C(N)=O)C(C)C)C(C)C)ccc1OC,outcome,[1],inactive
same,outcome,[2],inactive
same,Potency,[3],inactive
same,outcome,[5],inactive
same,outcome,[8],inactive
N=C(N)N,outcome,[1],inactive
same,outcome,[2],inactive
same,Potency,[3],inactive
same,outcome,[5],inactive
same,Potency,[6],inactive
same,outcome,[8],inactive
c1cc2ccc3ccc4ccc5cccc6c(c1)c2c3c4c56,"viability change, negative = cytotoxic",[10],-2.17% [at 3.27 µM]
same,activity change,[2],0.83% [at 3.27 µM]
same,"activity change, negative = inhibition",[3],17.2% [at 3.27 µM]
same,"activity change, negative = cytotoxicity",[5],2.9% [at 3.27 µM]
same,"activity change, negative = cytotoxicity",[8],-0.247% [at 3.27 µM]
O=C(c1ccccc1)c1cccc(O)c1,outcome,[10],inactive
same,outcome,[2],inactive
same,Potency,[4],12.4 µM (active)
same,outcome,[5],inactive
same,Potency,[6],inactive
same,outcome,[7],inactive
same,outcome,[8],inactive
CC(=O)OCC(=O)[C@@]1(O)CC[C@H]2[C@@H]3CCC4=CC(=O)C=C[C@]4(C)[C@H]3[C@@H](O)C[C@@]21C,outcome,[10],inactive
same,outcome,[2],inactive
same,Potency,[3],inactive
same,Potency,[4],inactive
same,outcome,[5],inactive
C=C(C)C(=O)OCCCC,outcome,[10],inactive
same,outcome,[2],inactive
same,Potency,[3],inactive
same,Potency,[4],inactive
same,outcome,[9],inactive
same,outcome,[5],inactive
same,Potency,[6],inactive
same,outcome,[7],inactive
same,outcome,[8],inactive
COc1cc(NS(=O)(=O)c2ccc(N)cc2)ncn1,outcome,[10],inactive
same,outcome,[2],inactive
same,outcome,[5],inactive
same,Potency,[6],inactive
same,outcome,[8],inactive
O=C(O)Cc1ccccc1Oc1ccc(Cl)cc1Cl,outcome,[2],inactive
same,Potency,[3],inactive
same,outcome,[5],inactive
same,outcome,[8],inactive
NC(=O)CC[C@@H](N)C(=O)O,outcome,[10],inactive
same,outcome,[2],inactive
same,Potency,[4],inactive
same,outcome,[5],inactive
same,Potency,[6],inactive
same,outcome,[8],inactive
COC(=O)/C=C(\C)CCC=C(C)C,outcome,[10],inactive
same,outcome,[2],inactive
same,Potency,[4],inactive
same,outcome,[9],inactive
same,outcome,[5],inactive
same,Potency,[6],inactive
C=CCOC(=O)CCCCCCCC,outcome,[10],inactive
same,outcome,[2],inactive
same,Potency,[3],inactive
same,outcome,[9],inactive
same,outcome,[5],inactive
same,Potency,[6],inactive
Cc1ccc(O)c(C(=O)c2ccccc2)c1,outcome,[10],inactive
same,outcome,[2],inactive
same,Potency,[3],inactive
same,outcome,[5],inactive
same,Potency,[6],inactive
same,outcome,[7],inactive
same,outcome,[8],inactive
CCCCCCCCCCCCCCBr,outcome,[10],inactive
same,outcome,[2],inactive
same,Potency,[3],inactive
same,Potency,[4],inactive
same,outcome,[5],inactive
same,Potency,[6],inactive
same,outcome,[8],inactive
